# ± gives the standard deviation.
# Columns and labels:
# Conditions in all cases: modulator concentration 10 µM
# [1] = tested on: RAW-Dual (murine macrophage reporter line); test: NF-kB reporter (SEAP) activity fold change vs agonist alone; higher = enhanced NF-kB activity
# In short: (§1)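 Compound reached 10 μM final in each well by pin transfer, onto RAW-Dual murine macrophage reporter cells seeded at 50 000 per well in 384-well plates. After 1 hour at 37 °C, the cells were stimulated overnight with a PRR agonist. SEAP in the supernatant was read with QUANTI-Blue at 620 nm absorbance for NF-κB, and Lucia luciferase was read with QUANTI-Luc luminescence for IRF. Each signal was turned into fold change against the mean agonist-only control on the same plate, and two replicate plates were averaged with propagated errors.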
# [2] = tested on: RAW-Dual (murine macrophage reporter line); test: IRF reporter (Lucia luciferase) activity fold change vs agonist alone; higher = enhanced IRF activity
# In short: as §1
# [3] = tested on: RAW-Dual (murine macrophage reporter line); test: viability score (confluency relative to resting cells, overnight) (fraction); higher = more viable, active = viable (0.7 or more)
# In short: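 RAW-Dual macrophages in 384-well plates were incubated overnight with compound, final concentration 10 μM. Confluency images from IncuCyte were processed in IncuCyte software into two masks covering all imaged wells. The viability score is each well's confluency relative to resting cells, and a compound met the cutoff when both masks exceeded 70% of resting cells.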
# [4] = agonist: CpG ODN 1826 0.5 ug/mL
smiles,measurement,setting,value
C[C@H]1O[C@H]1P(=O)(O)O.NC(CO)(CO)CO,NF-kB reporter,[1]; [4],0.922 ± 0.053
same,NF-kB reporter,[1]; agonist: LPS 0.1 ug/mL,1.05 ± 0.064
same,NF-kB reporter,[1]; agonist: MPLA […],0.977 ± 0.079
same,IRF reporter,[2]; agonist: 3'3'-cGAMP 10 ug/mL,0.937 ± 0.036
same,IRF reporter,[2]; agonist: LPS 0.1 ug/mL,1.06 ± 0.15
same,IRF reporter,[2]; agonist: MPLA […],0.989 ± 0.2
same,viability score,[3],0.994 (active)
O=C(Nc1ccc(F)c([N+](=O)[O-])c1)c1cccs1,NF-kB reporter,[1]; [4],1.07 ± 0.072
same,NF-kB reporter,[1]; agonist: LPS 0.1 ug/mL,1.2 ± 0.098
same,NF-kB reporter,[1]; agonist: MPLA […],1.11 ± 0.067
same,IRF reporter,[2]; agonist: 3'3'-cGAMP 10 ug/mL,0.964 ± 0.037
same,IRF reporter,[2]; agonist: LPS 0.1 ug/mL,1.61 ± 0.14
same,IRF reporter,[2]; agonist: MPLA […],1.37 ± 0.13
same,viability score,[3],0.975 (active)
Cc1cccc(C(=O)NC(Nc2ccccc2C(F)(F)F)C(Cl)(Cl)Cl)c1 (stereo not drawn),NF-kB reporter,[1]; [4],0.896 ± 0.079
same,NF-kB reporter,[1]; agonist: LPS 0.1 ug/mL,1.05 ± 0.077
same,NF-kB reporter,[1]; agonist: MPLA […],1.22 ± 0.23
same,IRF reporter,[2]; agonist: 3'3'-cGAMP 10 ug/mL,0.948 ± 0.05
same,IRF reporter,[2]; agonist: LPS 0.1 ug/mL,1.22 ± 0.2
same,IRF reporter,[2]; agonist: MPLA […],1.26 ± 0.4
same,viability score,[3],1.01 (active)
O=C(Cc1ccc(F)cc1F)N1CCC(n2c(=O)[nH]c3ccccc3c2=O)CC1,NF-kB reporter,[1]; [4],1.01 ± 0.06
same,NF-kB reporter,[1]; agonist: LPS 0.1 ug/mL,1.15 ± 0.088
same,NF-kB reporter,[1]; agonist: MPLA […],0.997 ± 0.026
same,IRF reporter,[2]; agonist: 3'3'-cGAMP 10 ug/mL,0.878 ± 0.033
same,IRF reporter,[2]; agonist: LPS 0.1 ug/mL,1.07 ± 0.061
same,IRF reporter,[2]; agonist: MPLA […],1.03 ± 0.12
same,viability score,[3],1 (active)
O=C(c1ccc(F)cc1)N(C1CCCCC1)C1CCCCC1,NF-kB reporter,[1]; [4],0.68 ± 0.053
same,NF-kB reporter,[1]; agonist: LPS 0.1 ug/mL,0.921 ± 0.067
same,NF-kB reporter,[1]; agonist: MPLA […],1.07 ± 0.1
same,IRF reporter,[2]; agonist: 3'3'-cGAMP 10 ug/mL,0.959 ± 0.033
same,IRF reporter,[2]; agonist: LPS 0.1 ug/mL,1.28 ± 0.14
same,IRF reporter,[2]; agonist: MPLA […],1.4 ± 0.22
same,viability score,[3],1.02 (active)
CCN(CC)c1ccc(C=NNC(=O)c2ccccc2I)c(O)c1,NF-kB reporter,[1]; [4],1.35 ± 0.13
same,NF-kB reporter,[1]; agonist: LPS 0.1 ug/mL,0.997 ± 0.069
same,NF-kB reporter,[1]; agonist: MPLA […],1.26 ± 0.076
same,IRF reporter,[2]; agonist: 3'3'-cGAMP 10 ug/mL,0.436 ± 0.036
same,IRF reporter,[2]; agonist: LPS 0.1 ug/mL,1.08 ± 0.11
same,IRF reporter,[2]; agonist: MPLA […],1.09 ± 0.13
same,viability score,[3],0.926 (active)
CNCc1cc(-c2ccccc2F)n(S(=O)(=O)c2cccnc2)c1.O=C(O)/C=C/C(=O)O,NF-kB reporter,[1]; [4],0.612 ± 0.05
same,NF-kB reporter,[1]; agonist: LPS 0.1 ug/mL,1.04 ± 0.076
same,NF-kB reporter,[1]; agonist: MPLA […],0.98 ± 0.021
same,IRF reporter,[2]; agonist: 3'3'-cGAMP 10 ug/mL,0.931 ± 0.054
same,IRF reporter,[2]; agonist: LPS 0.1 ug/mL,0.97 ± 0.056
same,IRF reporter,[2]; agonist: MPLA […],0.855 ± 0.089
same,viability score,[3],0.999 (active)
O=C(CCCCCCNC(=O)c1cnc(N(c2ccccc2)c2ccccc2)nc1)NO,NF-kB reporter,[1]; [4],1.14 ± 0.067
same,NF-kB reporter,[1]; agonist: LPS 0.1 ug/mL,0.318 ± 0.026
same,NF-kB reporter,[1]; agonist: MPLA […],0.797 ± 0.15
same,IRF reporter,[2]; agonist: 3'3'-cGAMP 10 ug/mL,0.954 ± 0.08
same,IRF reporter,[2]; agonist: LPS 0.1 ug/mL,2.78 ± 0.69
same,IRF reporter,[2]; agonist: MPLA […],3.16 ± 1
same,viability score,[3],0.95 (active)
CCOc1ccccc1NC(=O)NCc1sc(-c2ccccc2Cl)nc1C,NF-kB reporter,[1]; [4],0.768 ± 0.19
same,NF-kB reporter,[1]; agonist: LPS 0.1 ug/mL,1.07 ± 0.058
same,NF-kB reporter,[1]; agonist: MPLA […],0.98 ± 0.072
same,IRF reporter,[2]; agonist: 3'3'-cGAMP 10 ug/mL,0.89 ± 0.048
same,IRF reporter,[2]; agonist: LPS 0.1 ug/mL,0.926 ± 0.17
same,IRF reporter,[2]; agonist: MPLA […],0.898 ± 0.11
same,viability score,[3],1 (active)
CCN(CC)CCOC(=O)c1ccc(N)cc1.Cl,NF-kB reporter,[1]; [4],1.29 ± 0.2
same,NF-kB reporter,[1]; agonist: LPS 0.1 ug/mL,1.08 ± 0.26
same,NF-kB reporter,[1]; agonist: MPLA […],1.89 ± 0.82
same,IRF reporter,[2]; agonist: 3'3'-cGAMP 10 ug/mL,0.923 ± 0.039
same,IRF reporter,[2]; agonist: LPS 0.1 ug/mL,1.22 ± 0.43
same,IRF reporter,[2]; agonist: MPLA […],1.16 ± 0.13
same,viability score,[3],0.996 (active)
CN(C)Cc1ccc(S(=O)(=O)n2ccc(/C=C/C(=O)NO)c2)cc1,NF-kB reporter,[1]; [4],0.517 ± 0.028
same,NF-kB reporter,[1]; agonist: LPS 0.1 ug/mL,0.946 ± 0.11
same,NF-kB reporter,[1]; agonist: MPLA […],1.25 ± 0.12
same,IRF reporter,[2]; agonist: 3'3'-cGAMP 10 ug/mL,1.3 ± 0.12
same,IRF reporter,[2]; agonist: LPS 0.1 ug/mL,1.49 ± 0.18
same,IRF reporter,[2]; agonist: MPLA […],1.6 ± 0.36
same,viability score,[3],0.334 (inactive)
Cc1ccc(Nc2nccc(N(C)c3ccc4c(C)n(C)nc4c3)n2)cc1S(N)(=O)=O,NF-kB reporter,[1]; [4],0.71 ± 0.11
same,NF-kB reporter,[1]; agonist: LPS 0.1 ug/mL,1.84 ± 0.36
same,NF-kB reporter,[1]; agonist: MPLA […],2.52 ± 0.16
same,IRF reporter,[2]; agonist: 3'3'-cGAMP 10 ug/mL,0.146 ± 0.014
same,IRF reporter,[2]; agonist: LPS 0.1 ug/mL,0.835 ± 0.15
same,IRF reporter,[2]; agonist: MPLA […],1.18 ± 0.14
same,viability score,[3],0.78 (active)
CN1CCN2c3ncccc3Cc3ccccc3C2C1 (stereo not drawn),NF-kB reporter,[1]; [4],0.912 ± 0.17
same,NF-kB reporter,[1]; agonist: LPS 0.1 ug/mL,1.07 ± 0.22
same,NF-kB reporter,[1]; agonist: MPLA […],1.71 ± 0.85
same,IRF reporter,[2]; agonist: 3'3'-cGAMP 10 ug/mL,0.861 ± 0.036
same,IRF reporter,[2]; agonist: LPS 0.1 ug/mL,1.42 ± 0.3
same,IRF reporter,[2]; agonist: MPLA […],1.18 ± 0.21
same,viability score,[3],0.998 (active)
O=C(Nc1nc2cccc(-c3ccc(CN4CCS(=O)(=O)CC4)cc3)n2n1)C1CC1,NF-kB reporter,[1]; [4],0.0988 ± 0.0077
same,NF-kB reporter,[1]; agonist: LPS 0.1 ug/mL,0.639 ± 0.07
same,NF-kB reporter,[1]; agonist: MPLA […],0.873 ± 0.05
same,IRF reporter,[2]; agonist: 3'3'-cGAMP 10 ug/mL,0.79 ± 0.047
same,IRF reporter,[2]; agonist: LPS 0.1 ug/mL,0.851 ± 0.2
same,IRF reporter,[2]; agonist: MPLA […],0.845 ± 0.25
same,viability score,[3],0.834 (active)

# Reference: the supplement of paper PMC10646978
